Here are results for 13 compounds from PubChem BioAssay.

Test [1] in a line: inhibitors of TNFa-induced NFkB p65 translocation, primary screen, imaging, HUVEC, MLSMR starter and 10KST1 sets (AID 438;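 active = inhibition above 20% together with a positive visual image hit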;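 note: compound added about 3h40 before a 20 min TNFalpha stimulation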;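 for inhibition: signal is the nuclear over cytoplasmic p65 intensity ratio per well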). The settings on record: HUVEC TNFa-induced p65 nuclear translocation; cell count: measured here: nuclei count (cytotoxicity indicator), at 2.08 µM; inhibition: at 2 µM, stronger effect = higher value, 0% TNFa-plus-vehicle, 100% no-TNFa wells.
Test [2] is described as follows: reduction of polyQ htt aggregates in cells – imaging, exon1htt(103Q)mCFP cells, high-content imaging, primary screen (AID 483).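 For nuclei count: percent of the per-plate median nuclei count of sample wells.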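 Note: compound exposure lasted 3 days before fixation.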 Particulars: exon1htt(103Q)mCFP cell line, aggregate imaging, at 2 µM; inhibition of aggregation: stronger effect = higher value; nuclei count: measured here: cell count, toxicity.
Test [3] in a line: endothelial E-selectin expression blockers – imaging, HUVEC, immunofluorescence, MLSMR starter and 10KST1 sets, primary screen (AID 487;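 active = visually confirmed hit in the image check and inhibition above 20%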;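 for inhibition: signal is fraction of cell area covered by stained E-selectin grains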;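 for nuclei count: 100% = median nuclei count of all wells on the same plate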). The settings on record: HUVEC TNFalpha-induced E-selectin immunofluorescence imaging, at 2 µM; inhibition: stronger effect = higher value; nuclei count: measured here: cell number, toxicity.
Test [4] deals with Voltage-gated potassium channel subunit beta-2 (Rattus norvegicus) (UniProt P62483). Briefly: inhibitors of rat Kvbeta2 reductase activity – biochemical, NADPH fluorescence, primary screen (AID 622;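 active = fluorescence slope higher than the sample average by over 3 SD, cut at about -0.22 in these data, passing the limit was not always enough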;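 note: slope of raw intensity against log time taken from 70 to 1610 s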). The settings on record: recombinant KvBeta, 4-cyanobenzaldehyde reduction, at 10 µM, stronger effect = higher value.
Test [5] shares this target. Description: enhancers of rat Kvbeta2 NADPH turnover – biochemical, NADPH fluorescence, primary screen (AID 623;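 active = NADPH fluorescence slope more negative than the mean of all samples by about 3 SD, 99.7% confidence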;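 note: fluorescence intensity change per second fitted from 20 to 320 s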). The settings on record: Recombinant KvBeta, NADPH fluorescence decrease slope, 10 min; at 10 µM; stronger effect = lower value.
Test [6] deals with Alpha-2C adrenergic receptor (Homo sapiens) (UniProt P18825). Description: compounds altering alpha2C-coupled GIRK flux – cell-based, HEK293 alpha2C/GIRK1/2, thallium flux, primary screen (AID 624;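 active = fluorescence slope after compound addition differing from the mean of all screened samples at 99.7% confidence, in either direction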;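 note: slope of fluorescence ratio to pre-addition baseline per second over 15 to 24 s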). The settings on record: thallium flux BTC fluorescence, at 10 µM, actives lie on both sides.
Test [7] in a line: blockers of RIG-like receptor reporter activation – cell-based, Sendai virus stimulus, luciferase, 10K MLSCN set, TLR/RLR signaling modifier project, primary screen (AID 602276;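 active = inhibition at or above 50% at 10 µM; inactive = inhibition below 50%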;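 note: firefly luciferase from ISG56 promoter only with Renilla not read in this screen; 0% = Sendai virus plus DMSO and 100% = medium plus DMSO without virus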). Particulars: HEK293 RL24 IRF3 luciferase reporter, at 10 µM, stronger effect = higher value.
Test [8] is described as follows: TLR3 IRF3 reporter activation blockers – cell-based, poly I:C stimulus, luciferase, 10K MLSCN set, primary screen (AID 602277;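 active = inhibition of the reporter signal at or above 50%; inactive = inhibition below 50%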). Particulars: HEK293-TLR3 RL24 IRF3 luciferase reporter, at 10 µM, stronger effect = higher value.

Each structure is given as a SMILES string. Active and inactive are the calls of the source.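 Rule for the calls, unless noted: active = visual image review flags a hit and inhibition of aggregation exceeds 20%; inconclusive = visual hit but inhibition at or below 20%; inactive = no hit on visual image review.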

Chain of Alpha-2C adrenergic receptor (Homo sapiens) (P18825 whole entry, looked up): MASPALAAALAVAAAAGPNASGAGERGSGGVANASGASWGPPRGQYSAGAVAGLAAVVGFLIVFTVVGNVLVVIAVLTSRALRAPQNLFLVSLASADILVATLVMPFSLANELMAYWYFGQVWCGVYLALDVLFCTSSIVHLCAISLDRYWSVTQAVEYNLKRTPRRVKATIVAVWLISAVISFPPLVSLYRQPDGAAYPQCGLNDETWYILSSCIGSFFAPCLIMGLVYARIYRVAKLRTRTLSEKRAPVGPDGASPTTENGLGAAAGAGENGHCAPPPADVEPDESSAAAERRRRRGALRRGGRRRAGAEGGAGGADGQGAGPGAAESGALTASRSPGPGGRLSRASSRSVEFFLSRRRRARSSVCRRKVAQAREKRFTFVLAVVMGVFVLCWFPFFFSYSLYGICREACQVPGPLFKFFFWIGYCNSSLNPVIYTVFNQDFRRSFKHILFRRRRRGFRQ
Chain of Voltage-gated potassium channel subunit beta-2 (Rattus norvegicus) (P62483 whole entry, looked up): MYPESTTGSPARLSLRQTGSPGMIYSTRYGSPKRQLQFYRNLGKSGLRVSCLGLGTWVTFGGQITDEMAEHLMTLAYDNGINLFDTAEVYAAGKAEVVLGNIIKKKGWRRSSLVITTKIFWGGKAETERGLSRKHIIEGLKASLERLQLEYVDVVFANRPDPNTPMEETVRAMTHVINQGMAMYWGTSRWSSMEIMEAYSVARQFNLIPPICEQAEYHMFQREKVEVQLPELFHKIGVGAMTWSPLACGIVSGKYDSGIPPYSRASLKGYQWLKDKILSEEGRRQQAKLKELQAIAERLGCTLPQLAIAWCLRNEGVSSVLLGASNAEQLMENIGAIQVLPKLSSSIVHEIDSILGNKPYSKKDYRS

Take `CC1CCN(C(=O)CSc2nc3ccccc3[nH]2)CC1`: the cell count in test [1] was 761. For the same compound, the inhibition in test [1] was 0.5% (inactive); in test [3], 75.2% (active); in test [7], -38.7% (inactive); in test [8], -116% (inactive). The inhibition of aggregation in test [2] was 1.8% (inactive). Moreover, the results for the nuclei count in test [2] and in test [3] were 110% and 88.9%, respectively. Moreover, the fluorescence slope in test [4] was -0.359 (inactive). Besides, the NADPH fluorescence slope in test [5] was -9.6e-06 (inactive). The slope in test [6] was 0.00679 (inactive).

Take `Cc1ccc(NC2=NC3(CCCCC3)N=C(N)N2)c(C)c1`: the cell count in test [1] was 530. Besides, the inhibition in test [1] is -4.7% (inactive); in test [3], -59.7% (inactive); in test [7] it was -10.3% (inactive); in test [8] it was 8.58% (inactive). For the same compound, the inhibition of aggregation in test [2] was 4.5% (inactive). For the same compound, the nuclei count in test [2] stood at 76.2%; in test [3], 99.3%. Moreover, in test [4], the fluorescence slope was -0.598 (inactive). Besides, the NADPH fluorescence slope in test [5] was -4.3e-05 (inactive). Further, the slope in test [6] is 0.00486 (inactive).

Turning to `CC(=O)c1coc2ccc(OCC(=O)O)cc12`, the cell count in test [1] is 678. The inhibition in test [1] was -11.2% (inactive); in test [3] it was -42.3% (inactive); in test [7] it was 6.78% (inactive); in test [8] it was 15.6% (inactive). Besides, the inhibition of aggregation in test [2] was -4.6% (inactive). For the same compound, the nuclei count in test [2] and in test [3] was 110% in each case. In test [4], the fluorescence slope was -0.598 (inactive). For the same compound, the NADPH fluorescence slope in test [5] is -4.1e-05 (inactive). In test [6], the slope was 0.00474 (inactive).

With `O=C1N(CCCCN2C(=O)C3(OCCO3)c3ccccc32)c2ccccc2C12OCCO2`, the cell count in test [1] was 578. The inhibition was -18.8% (inactive) in test [1], -60.9% (inactive) in test [3], 9.05% (inactive) in test [7] and 16.5% (inactive) in test [8]. The inhibition of aggregation in test [2] was -8.4% (inactive). Also, the nuclei count turned out to be 104% in test [2] and 112% in test [3]. Besides, the fluorescence slope in test [4] was -0.381 (inactive). Moreover, the NADPH fluorescence slope in test [5] was 2.4e-05 (inactive). Also, in test [6], the slope was 0.00398 (inactive).

For `COc1ccc(Nc2nc(-c3sc(N)nc3C)cs2)cc1`, in test [1], the cell count is 661. The inhibition in test [1] is -5.8% (inactive); in test [3], -75.8% (inactive); in test [7], -13.1% (inactive); in test [8] it was -17.6% (inactive). Further, the inhibition of aggregation in test [2] was -10.7% (inactive). The nuclei count in test [2] was found to be 116%; in test [3] it was 118%. Also, the fluorescence slope in test [4] is -0.376 (inactive). For the same compound, the NADPH fluorescence slope in test [5] is -6.4e-05 (inactive). Besides, the slope in test [6] is 0.0038 (inactive).

As for `COc1cc(CN2CCC(C(=O)NC3CCCC3)CC2)ccc1O`, the cell count in test [1] is 755. Also, the inhibition in test [1] is -5.5% (inactive); in test [3], -29.8% (inactive); in test [7] it was 4.81% (inactive); in test [8], 13.9% (inactive). The inhibition of aggregation in test [2] was -13.7% (inactive). Also, the nuclei count was 64.3% in test [2] and 124% in test [3]. Also, in test [4], the fluorescence slope is -0.344 (inactive). Besides, in test [5], the NADPH fluorescence slope is -3.9e-06 (inactive). Also, the slope in test [6] is 0.00666 (inactive).

Regarding `Cc1nnc(SCC(=O)N2CCC(C(=O)Nc3nccs3)CC2)n1Cc1ccccc1`, the cell count in test [1] was 405. The inhibition is 6.1% (inactive) in test [1], 10.2% (inactive) in test [3], 18.3% (inactive) in test [7] and 17% (inactive) in test [8]. Moreover, in test [2], the inhibition of aggregation was 8.5% (inactive). Besides, the nuclei count in test [2] worked out at 104%; in test [3] it was 100%. In test [4], the fluorescence slope was -0.604 (inactive). For the same compound, in test [5], the NADPH fluorescence slope was -4.4e-05 (inactive). Besides, the slope in test [6] is 0.00447 (inactive).

As for `CCOC(=O)N1CCN(C(=O)c2ccc3nc4ccsc4c(=O)n3c2)CC1`, the cell count in test [1] was found to be 542. The inhibition in test [1] was 9.1% (inactive); in test [3], 12.9% (inactive); in test [7] it was 14.6% (inactive); in test [8], 44.2% (inactive). In test [2], the inhibition of aggregation is -30.4% (inactive). For the same compound, the nuclei count in test [2] worked out at 65.4%; in test [3], 95.5%. Moreover, in test [4], the fluorescence slope is -0.324 (inactive). In addition, the NADPH fluorescence slope in test [5] was -1.8e-05 (inactive). Besides, the slope in test [6] is 0.00717 (inactive).

As for `CCN(CC)C(=O)C1=C(C)Nc2nnnn2C1c1cccnc1` (stereo not drawn), the cell count in test [1] was determined as 346. The inhibition in test [1] is 9.3% (inactive); in test [3], -55.9% (inactive); in test [7], 11.8% (inactive); in test [8], 16.8% (inactive). In addition, the inhibition of aggregation in test [2] is 11.2% (inactive). Moreover, the nuclei count is 102% in test [2] and 109% in test [3]. In test [4], the fluorescence slope was -0.567 (inactive). Besides, in test [5], the NADPH fluorescence slope was 1.1e-05 (inactive). For the same compound, in test [6], the slope was 0.0059 (inactive).

In the case of `COCCN(C(=O)c1csnn1)C(C(=O)NC1CCCCC1)c1cccs1` (stereo not drawn), the cell count in test [1] amounted to 370. For the same compound, the inhibition was 5% (inactive) in test [1], -52.1% (inactive) in test [3], 10.7% (inactive) in test [7] and 23.1% (inactive) in test [8]. For the same compound, the inhibition of aggregation in test [2] is -6.3% (inactive). For the same compound, the nuclei count in test [2] worked out at 107%; in test [3], 95.8%. In addition, the fluorescence slope in test [4] was -0.335 (inactive). The NADPH fluorescence slope in test [5] was 5.1e-05 (inactive). For the same compound, the slope in test [6] is 0.00648 (inactive).

Regarding `COC(=O)c1sc(N2C(=O)C(O)=C(C(=O)c3ccc(C)o3)C2c2ccc(F)cc2)nc1C` (stereo not drawn), the cell count in test [1] came to 325. Moreover, the inhibition in test [1] is 3% (inactive); in test [3], 35.1% (inactive); in test [7], 18.3% (inactive); in test [8], 4.43% (inactive). The inhibition of aggregation in test [2] is 10.4% (inactive). Moreover, the nuclei count turned out to be 96.6% in test [2] and 109% in test [3]. In addition, the fluorescence slope in test [4] is -0.419 (inactive). For the same compound, the NADPH fluorescence slope in test [5] was -5.6e-05 (inactive). Further, the slope in test [6] is 0.0054 (inactive).

As to `CCC(C)NC(=O)c1cc(CC(C)C)on1` (stereo not drawn), in test [1], the cell count worked out at 880. Also, the inhibition in test [1] was 3.5% (inactive); in test [3], -78.2% (inactive); in test [7], -59.4% (inactive); in test [8] it was -111% (inactive). Further, the inhibition of aggregation in test [2] was 21.8% (inactive). For the same compound, the nuclei count in test [2] came out at 80.5%; in test [3], 127%. Moreover, the fluorescence slope in test [4] is -0.61 (inactive). The NADPH fluorescence slope in test [5] is -1.9e-05 (inactive). Also, in test [6], the slope was 0.00602 (inactive).

For `C=CCn1c(SCC(=O)NCCCC)nc2scc(-c3ccco3)c2c1=O`, the cell count in test [1] was found to be 650. Further, the inhibition is -6.7% (inactive) in test [1], -4.2% (inactive) in test [3], 19.3% (inactive) in test [7] and 28.9% (inactive) in test [8]. In test [2], the inhibition of aggregation was 2.2% (inactive). For the same compound, the nuclei count in test [2] amounted to 120%; in test [3], 99.8%. In test [4], the fluorescence slope is -0.444 (inactive). In test [5], the NADPH fluorescence slope was -3.5e-05 (inactive). In test [6], the slope was 0.00561 (inactive).
